High-throughput results: PubChem, National Center for Advancing Translational Sciences (NCATS)
TDP1 cell CPT: growth inhibition of DT40 Tdp1-/-;hTDP1 cells with camptothecin (screen for TDP1 inhibitors); chicken DT40 Tdp1-/-;hTDP1 cells + 20 nM CPT, ATP luminescence, 48 h; Potency, µM (series often up to 46.2 µM), for the others: top-dose activity change, negative = growth inhibition, actives largely listed as inhibitors; 420,000 tested, 12% active; AID 686979; further: on the % scale 0 is the no-effect control and ±100 the full control effect; nearly all actives have a fitted effect of over 55% in size
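Chicken DT40 Tdp1-/- cells stably complemented with human TDP1 were seeded at 400 cells/well in medium containing 20 nM camptothecin, exposed to pin-transferred compounds, and grown at 37 °C for at least 48 hr. Viability was read as ATP luminescence.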
ClpP mod: qHTS Assay for Activators of ClpP; purified B. subtilis ClpP, FRET peptide cleavage, 20 min; Potency, µM (top dose mostly 57.5 µM), for inactives: top-dose activity change, negative = active; 340,000 tested, 1.9% active; AID 651965, 2013; active means well fitted falling curve with a large enough effect; inconclusive means small, poorly fitted or top-dose-only effect; inactive means no such curve, though single readings can be large or run the other way; further: the source files actives as falling curves though it sought activators and does not explain the sign; nearly all actives have a fitted effect of over 65% in size
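FRET quenching reversal measured ClpP activation: 10 microg/mL B. subtilis ClpP at pH 8 with the FRET-FV decapeptide, read at 430 nm after 320 nm excitation. The 20-min minus 0-min signal was scaled between DMSO/no-enzyme wells and ADEP (5.8 microM final).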
DT40 TDP1 no CPT: qHTS for Inhibitors of human tyrosyl-DNA phosphodiesterase 1 (TDP1): qHTS in cells in absence of CPT; Potency, µM (top dose mostly 46.2 µM), for the others: top-dose activity change, negative = growth inhibition, usual class: inhibitors; 420,000 tested, 15% active; AID 686978, 2013; DT40 Tdp1-/- hTDP1 cells, no CPT, ATP luminescence, 48 h; further: on the % scale 0 is the no-effect control and ±100 the full control effect; nearly all actives have a fitted effect of over 55% in size
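A cellular qHTS used chicken DT40 cells lacking endogenous Tdp1 but carrying stably transfected human TDP1. Compounds were applied without camptothecin, and cell growth kinetics were judged by ATP-dependent luminescence after ≥48 hr.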
TDP1 inh: inhibitors of human tyrosyl-DNA phosphodiesterase TDP1 | Potency, µM (top dose mostly 130 µM), inactives show at the top dose activity change, negative = inhibition, most hits filed as inhibitors | Q9NUW8 | 350,000 tested, 0.28% active | AID 485290 | recombinant TDP1, AlphaScreen DNA substrate cleavage; further: on the % scale 0 is the no-effect control and ±100 the full control effect; nearly all actives have a fitted effect of over 40% in size
Target sequence (Q9NUW8 whole entry, looked up): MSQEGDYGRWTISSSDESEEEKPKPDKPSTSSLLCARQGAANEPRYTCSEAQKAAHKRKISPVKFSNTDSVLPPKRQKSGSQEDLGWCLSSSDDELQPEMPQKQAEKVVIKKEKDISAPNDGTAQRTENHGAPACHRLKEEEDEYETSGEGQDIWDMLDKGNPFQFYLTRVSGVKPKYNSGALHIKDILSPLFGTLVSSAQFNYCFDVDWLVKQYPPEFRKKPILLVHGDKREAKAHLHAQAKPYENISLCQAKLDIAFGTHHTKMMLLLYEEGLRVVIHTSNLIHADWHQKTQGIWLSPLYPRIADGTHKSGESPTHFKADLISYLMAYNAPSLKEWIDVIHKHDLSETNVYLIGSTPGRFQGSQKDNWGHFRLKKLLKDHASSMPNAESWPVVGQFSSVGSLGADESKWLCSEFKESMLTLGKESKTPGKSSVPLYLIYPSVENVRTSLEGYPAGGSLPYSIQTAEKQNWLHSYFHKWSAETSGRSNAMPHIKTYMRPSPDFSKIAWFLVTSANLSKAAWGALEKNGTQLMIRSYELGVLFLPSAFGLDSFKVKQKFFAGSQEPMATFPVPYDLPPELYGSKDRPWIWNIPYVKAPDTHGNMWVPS
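Compounds were preincubated with Tdp1 (1 nM final) for 15 min at room temperature before substrate (15 nM final) started a 5 min reaction; beads (10 ug/ml final) were then added for 10 min before AlphaScreen detection.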
* marks the source's active call; other numbers are inactive results; [ ] = dose if it differs, or a comment. The list is not random: actives were taken first. Their share in the collection is about 17%. Unless noted, the call rests on the fitted dose curve; in most records, active means well fitted curve in the direction sought with a large enough effect; inconclusive means small, poorly fitted or top-dose-only effect, or another doubt; inactive means no such curve, though single readings can be large; an effect the other way counts as inactive or inconclusive. Potency means the concentration at half of the fitted maximal effect.

For O=C(CCc1nc2cccnc2n1Cc1cccs1)Nc1cccc(Cl)c1 the results were TDP1 cell CPT 16µM*, ClpP mod -4%, DT40 TDP1 no CPT inconclusive and TDP1 inh 1%.
`Cc1ccc(-c2nc(Nc3cccc(O)c3)c3ccccc3n2)cc1` gave TDP1 cell CPT 21µM*, ClpP mod -22% and DT40 TDP1 no CPT 23µM*.
COc1cccc(OC)c1C(=O)Nc1cccc(NC(=O)c2cccs2)c1 was read as TDP1 cell CPT -4%, ClpP mod 0%, DT40 TDP1 no CPT -30% and TDP1 inh 4%.
`COc1ccccc1Cc1c(-c2ccc(Cl)cc2)nc2c(Cl)cc(C(F)(F)F)cn12` gave TDP1 cell CPT -12%, ClpP mod -6% and DT40 TDP1 no CPT -10%.
COC(=O)C1=C(O)C(C(=O)OC)C(c2ccc(C)cc2)C(C#N)(C#N)C1c1ccc(C)cc1 (stereo not given) was read as TDP1 cell CPT 5.2µM*, ClpP mod -1%, DT40 TDP1 no CPT 4.1µM* and TDP1 inh 1%.
For Cc1ccc2nc(COc3ccccc3NC(=O)COc3ccccc3Cl)cc(=O)n2c1 the results were TDP1 cell CPT -5%, ClpP mod -8%, DT40 TDP1 no CPT -15% and TDP1 inh 3%.
Screening Cc1c(C(=O)N(C)Cc2cccc3ncccc23)cnn1-c1nccc(-c2ccccc2F)n1 returned TDP1 cell CPT -3% and DT40 TDP1 no CPT -28%.
CCCCCn1c(CNC(=O)c2ccc(F)cc2)nc2ccccc21 was read as TDP1 cell CPT 16µM*, ClpP mod -3%, DT40 TDP1 no CPT 21µM* and TDP1 inh -3%.
Screening CCOc1ccc(NC(=O)Nc2cc(-c3ccccc3)sc2C(=O)OC)cc1 returned TDP1 cell CPT inconclusive, ClpP mod 20%, DT40 TDP1 no CPT inconclusive and TDP1 inh -6%.
For Fc1ccc(-c2nc3c4ccccc4ccn3c2Cc2ccccc2C(F)(F)F)cc1 the results were TDP1 cell CPT inconclusive, ClpP mod -25% and DT40 TDP1 no CPT inconclusive.
For CNc1ncnc2ccc(-c3ccccc3OC)cc12 the results were TDP1 cell CPT inconclusive and DT40 TDP1 no CPT 21µM*.
CCOc1ccccc1NC(=O)C1CCCN(c2c(CC)c(C)nc3ncnn23)C1 (stereo not given) was read as TDP1 cell CPT 21µM* and DT40 TDP1 no CPT 21µM*.
Screening Cc1cccc(C2Nc3cccc4cccc(c34)N2)c1 returned TDP1 cell CPT inconclusive, ClpP mod -5% and DT40 TDP1 no CPT inconclusive.
Screening CCOC(=O)CSc1nc2cc(OC)ccc2cc1C#N returned TDP1 cell CPT 16µM*, ClpP mod 32µM*, DT40 TDP1 no CPT 23µM* and TDP1 inh 5%.
`CCOC(=O)c1c(C)n(-c2ccccc2)c2ccc(OC(=O)c3cccc(OC)c3OC)cc12` gave TDP1 cell CPT -18%, ClpP mod 5%, DT40 TDP1 no CPT -26% and TDP1 inh -7%[12.3 µM].
CC(=O)N1c2ccc(S(=O)(=O)N3CCC(C(=O)NCc4ccc(C)cc4)CC3)cc2CC1C (stereo not given) was read as TDP1 cell CPT inconclusive, ClpP mod -4%, DT40 TDP1 no CPT -15% and TDP1 inh 1%.
CCCC(=O)NC(c1ccc(OC)c(OC)c1)c1c(O)ccc2ccccc12 (stereo not given) was read as TDP1 cell CPT -13%, ClpP mod inconclusive, DT40 TDP1 no CPT -2% and TDP1 inh 5%.
`c1ccc(C(CN2CCCCC2)Oc2ccccn2)cc1` (stereo not given) gave TDP1 cell CPT -20% and DT40 TDP1 no CPT -26%.
Screening CN1c2ccccc2N(C)C1c1ccc2c(c1)OCO2 returned TDP1 cell CPT 23µM*, ClpP mod -6%, DT40 TDP1 no CPT 16µM* and TDP1 inh 3%.
CCN(CC)c1ccc(-c2sc(Nc3ccccc3)n[n+]2-c2ccc(F)cc2)cc1 was read as TDP1 cell CPT inconclusive, ClpP mod -17% and DT40 TDP1 no CPT 26µM*.
Screening CN1C2CCC1CC(NS(=O)(=O)c1cc(Cl)c(Cl)cc1Cl)C2 (stereo not given) returned TDP1 cell CPT inconclusive, ClpP mod 35µM*, DT40 TDP1 no CPT inconclusive and TDP1 inh 2%.
For COc1ccc(-c2nc3ccccc3o2)cc1NC(=O)c1cccnc1 the results were ClpP mod -2% and TDP1 inh 6%.
Screening O=C(NCc1ccc(Cl)cc1)c1cc2ccccc2oc1=O returned TDP1 cell CPT 2%, ClpP mod 20µM* and DT40 TDP1 no CPT -24%.
Screening Cc1cc(-c2ccccc2C(=O)Nc2ccccc2O)on1 returned TDP1 cell CPT -18%, DT40 TDP1 no CPT -11% and TDP1 inh 4%.
Screening COc1ccc(C2NCCc3c2[nH]c2ccccc32)cc1COc1ccc(F)cc1 (stereo not given) returned TDP1 cell CPT inconclusive, ClpP mod -2% and DT40 TDP1 no CPT 21µM*.
`CC(C)Oc1ccc(CNC(=O)CC(c2ccccc2)c2cc(Cl)ccc2O)cc1` (stereo not given) gave TDP1 cell CPT inconclusive, ClpP mod -3%, DT40 TDP1 no CPT inconclusive and TDP1 inh 3%.
Cn1cc(CN2CCC(CO)(CCCc3ccccc3)CC2)c(-c2ccccc2)n1 was read as TDP1 cell CPT 16µM*, ClpP mod 0% and DT40 TDP1 no CPT inconclusive.
Screening O=C(CN1CCCN(Cc2cccc(F)c2)S1(=O)=O)Nc1ccc2c(c1)OCCO2 returned TDP1 cell CPT inconclusive, ClpP mod 1%, DT40 TDP1 no CPT inconclusive and TDP1 inh 4%.
Screening NC(=O)CC[C@H](NC(=O)[C@H](Cc1ccccc1)n1c(=O)[nH]c2ccccc2c1=O)C(=O)N1CCC[C@H]1C(=O)O returned TDP1 cell CPT 5%, ClpP mod 0% and DT40 TDP1 no CPT -12%.
Screening COc1ccccc1CN1CCC(CNS(=O)(=O)c2cc(-c3onc(C)c3C)ccc2OC)CC1 returned TDP1 cell CPT 21µM*, ClpP mod -7%, DT40 TDP1 no CPT 21µM* and TDP1 inh 2%.
For COc1ccccc1/C=N/NC(=O)c1ccc(-c2ccccc2)cc1 the results were TDP1 cell CPT 21µM*, ClpP mod inconclusive, DT40 TDP1 no CPT inconclusive and TDP1 inh 0%.
Screening Cc1ccc(NC(=O)N(Cc2cccs2)Cc2cc3cc4c(cc3[nH]c2=O)OCO4)cc1 returned TDP1 inh 1%.
COc1ccc(NC(=O)CC2C(=O)N(c3cccc(OC)c3)C(=O)N2CCC2=CCCCC2)cc1 (stereo not given) was read as TDP1 cell CPT inconclusive, ClpP mod 1%, DT40 TDP1 no CPT 23µM* and TDP1 inh -6%.
C=CCN1C(=O)C(O)(CC(=O)c2ccc(-n3cccc3)cc2)c2ccccc21 (stereo not given) was read as TDP1 cell CPT inconclusive, ClpP mod -6%, DT40 TDP1 no CPT inconclusive and TDP1 inh 11%.
For COc1cc(OC)c(NC(=O)C2CCN(S(=O)(=O)c3ccc4c(c3)CC(C)N4C(C)=O)CC2)cc1Cl (stereo not given) the results were TDP1 cell CPT 21µM*, ClpP mod -2%, DT40 TDP1 no CPT inconclusive and TDP1 inh 4%.
